# Active and inactive are the calls of the source. Entries that show only a call come without a potency. Unless noted, calls come from the whole dose curve.
# Tested on: not listed separately
# Assay: qHTS assay to identify small molecule antagonists of the thyroid receptor (TR) signaling pathway (AID 743065; active = well fitted inhibition curve with a large enough effect in the repeat runs; inconclusive = weak or mixed curves; inactive = no such curve, though single readings can be large or run the other way; note: nearly all actives have a fitted effect of over 55% in size; note: potency is the fitted concentration of half-maximal effect)
# Settings: GH3.TRE-Luc, T3-stimulated luciferase inhibition, 23.5 h; series mostly up to 70.3 µM
# Summary of the method: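 Antagonism measured as loss of luciferase signal in GH3 cells stably carrying a TRE-luciferase reporter, co-treated with compound and T3 (1 nM final) for 23.5 h at 37 C. Viability was read in the same well by CellTiter-Fluor.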
row,SMILES,Potency
1,Nc1ccc2c3c(cccc13)-c1ccccc1-2,43.7 µM (active)
2,CN(C)[C@@H]1C(=O)C(C(N)=O)=C(O)[C@@]2(O)C(=O)C3=C(O)c4c(O)ccc(Cl)c4[C@@H](O)[C@H]3C[C@@H]12,inactive
3,O=C(Nc1ccc(Oc2ccc(Cl)cc2)c(Cl)c1)c1cc(I)cc(I)c1O,29.8 µM (active)
4,OCCN(CCO)c1nc(N2CCCCC2)c2nc(N(CCO)CCO)nc(N3CCCCC3)c2n1,23.7 µM (active)
5,Cc1cc(=O)oc2cc(N(C)C)ccc12,inactive
6,CC(C)=CCOc1ccc(/C=C/C(=O)c2ccc(OCC=C(C)C)cc2OCC(=O)O)cc1,26.6 µM (active)
7,CCOC(=O)c1nc(C(Cl)(Cl)Cl)n(-c2ccc(Cl)cc2Cl)n1,68.6 µM (active)
8,Cc1cc(O)c2ccccc2c1O,33.5 µM (active)
9,CCCCN1C(=O)[C@@H]([C@H](O)C2CCCCC2)NC(=O)C12CCN(Cc1ccc(Oc3ccc(C(=O)O)cc3)cc1)CC2,61.1 µM (active)
10,Nc1c(Cl)cc(Cl)cc1Cl,inactive
11,O=C(N/N=C/c1ccccc1O)c1ccncc1,29.8 µM (active)
12,Cc1cc(N)c(S(=O)(=O)O)cc1Cl,inactive
13,O=C(OCC(COC(=O)c1ccccc1)(COC(=O)c1ccccc1)COC(=O)c1ccccc1)c1ccccc1,inactive

# Tested on: thyroid hormone receptor (rat, GH3 cells)
# Assay: qHTS assay to identify small molecule agonists of the thyroid receptor (TR) signaling pathway (AID 743066)
# Settings: GH3.TRE-Luc cells, TR agonist luciferase, 24 h; series mostly up to 83.9 µM
row,SMILES,Potency
1,Nc1ccc2c3c(cccc13)-c1ccccc1-2,inactive
2,CN(C)[C@@H]1C(=O)C(C(N)=O)=C(O)[C@@]2(O)C(=O)C3=C(O)c4c(O)ccc(Cl)c4[C@@H](O)[C@H]3C[C@@H]12,inactive
3,O=C(Oc1ccccc1)c1ccccc1C(=O)Oc1ccccc1,inactive
4,Nc1c2ccccc2nc2ccccc12,inactive
5,CCCCN(CCCC)C(=O)N(CCCC)CCCC,inactive
6,O=Cc1cc(O)ccc1Br,inactive
7,CCCC(C)c1ccccc1O (centres undefined),inactive
8,CCN(C(=O)c1cc(C)cc(OC[C@H](C)Nc2ccncc2)c1)C(C)C,inactive
9,OCCN(CCO)c1nc(N2CCCCC2)c2nc(N(CCO)CCO)nc(N3CCCCC3)c2n1,inactive
10,Cc1cc(=O)oc2cc(N(C)C)ccc12,inactive
11,CSc1ccc(/C=C2/C(C)=C(CC(=O)O)c3cc(F)ccc32)cc1,inactive
12,CCCCCCCCCOC(=O)c1ccc(O)cc1,inactive
13,CC(C)C(C)(C)C(C)(C)C(C)(C)S,inactive
14,C[C@@H]1C[C@H]2[C@@H]3CCC4=CC(=O)C=C[C@]4(C)[C@@]3(Cl)[C@@H](O)C[C@]2(C)[C@@]1(OC(=O)c1ccco1)C(=O)CCl,inactive
15,Nc1c(Cl)cc(Cl)cc1Cl,inactive
16,Nc1ccc2cc(S(=O)(=O)O)cc(O)c2c1N=Nc1ccccc1C(F)(F)F,inactive
17,NNc1nc(-c2ccc(N)cc2)cs1,inactive
18,CCC(Cl)C(Cl)C(Cl)CC(Cl)C(Cl)C(C)Cl (centres undefined),inactive
19,CCOc1ccc2nc3cc(N)ccc3c(N)c2c1,inactive
20,Cc1cc(N)c(S(=O)(=O)O)cc1Cl,inactive
21,OCCCCCCCCCCCCBr,inactive
22,CN(C)c1ccc(SC#N)cc1,inactive
23,O=C(OCC(COC(=O)c1ccccc1)(COC(=O)c1ccccc1)COC(=O)c1ccccc1)c1ccccc1,inactive
24,CNc1ccc(O)cc1,inactive

# Molecular target: Estrogen receptor (Homo sapiens) (UniProt P03372)
# Sequence (P03372 whole entry, looked up): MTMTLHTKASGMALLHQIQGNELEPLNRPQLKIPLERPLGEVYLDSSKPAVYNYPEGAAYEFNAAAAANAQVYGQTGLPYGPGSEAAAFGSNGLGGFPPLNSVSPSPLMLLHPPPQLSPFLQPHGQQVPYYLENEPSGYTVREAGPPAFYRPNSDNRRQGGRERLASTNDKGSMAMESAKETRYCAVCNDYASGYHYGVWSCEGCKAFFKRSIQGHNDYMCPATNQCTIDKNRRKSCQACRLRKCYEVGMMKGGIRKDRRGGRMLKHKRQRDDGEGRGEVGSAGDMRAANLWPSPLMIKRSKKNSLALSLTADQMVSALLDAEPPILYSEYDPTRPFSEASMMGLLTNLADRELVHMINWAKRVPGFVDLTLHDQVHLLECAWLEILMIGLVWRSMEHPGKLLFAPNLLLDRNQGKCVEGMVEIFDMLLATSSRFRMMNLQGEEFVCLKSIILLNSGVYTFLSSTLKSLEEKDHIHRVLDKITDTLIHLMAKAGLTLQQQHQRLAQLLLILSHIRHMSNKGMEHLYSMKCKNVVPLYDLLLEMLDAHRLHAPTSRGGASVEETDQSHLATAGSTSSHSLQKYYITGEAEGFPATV
# Assay: qHTS assay to identify small molecule antagonists of the estrogen receptor alpha (ER-alpha) signaling pathway (AID 743069; active = well fitted curve in the direction sought with a large enough effect in the signal ratio in the repeat runs, not every such curve was filed as active; inconclusive = weak or mixed curves, or effect the other way; inactive = no such curve, though single readings can be large or run the other way; the % refers to the signal ratio; note: potency is the fitted concentration of half-maximal effect)
# Settings: HEK293 ER-alpha-UAS-bla, beta-lactamase ratio, antagonist mode; series mostly up to 69.4 µM
# Summary of the method: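 Compound effects are measured against 17beta-estradiol stimulation in HEK293 cells with a UAS-controlled beta-lactamase reporter for ER-alpha. Exposure lasts 18 hr at 37C; LiveBLAzer B/G FRET substrate follows for 2 hr at room temperature.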
row,SMILES,Potency
1,O=Cc1cc(O)ccc1Br,inactive
2,CCCC(C)c1ccccc1O (centres undefined),inactive
3,CC(C)C(C)(C)C(C)(C)C(C)(C)S,inactive
4,CC(C)=CCOc1ccc(/C=C/C(=O)c2ccc(OCC=C(C)C)cc2OCC(=O)O)cc1,16.9 µM [inconclusive] (active)
5,Cc1cc(O)c2ccccc2c1O,inactive
6,CCCCN1C(=O)[C@@H]([C@H](O)C2CCCCC2)NC(=O)C12CCN(Cc1ccc(Oc3ccc(C(=O)O)cc3)cc1)CC2,inactive
7,Cc1onc(-c2ccccc2Cl)c1C(=O)N[C@@H]1C(=O)N2[C@@H]1SC(C)(C)[C@@H]2C(=O)O,inactive
8,CCOc1ccc2nc3cc(N)ccc3c(N)c2c1,inactive
9,CSc1ccc(C(=O)c2[nH]c(=O)[nH]c2C)cc1,inactive

# Tested on: not listed separately
# Assay: qHTS assay to identify small molecule antagonists of the estrogen receptor alpha (ER-alpha) signaling pathway - cell viability counter screen (AID 743074);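 note: HEK293 cells carrying ER-alpha-UAS-bla reporter stimulated with 17beta-estradiol; nearly all actives have a fitted effect of over 45% in size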; note: potency is the fitted concentration of half-maximal effect
# Settings: ERalpha-bla HEK293 viability, CellTiter-Glo luminescence, 18 h; series mostly up to 69.4 µM
row,SMILES,Potency
1,CN(C)[C@@H]1C(=O)C(C(N)=O)=C(O)[C@@]2(O)C(=O)C3=C(O)c4c(O)ccc(Cl)c4[C@@H](O)[C@H]3C[C@@H]12,inactive
2,O=C(Oc1ccccc1)c1ccccc1C(=O)Oc1ccccc1,inactive
3,Nc1c2ccccc2nc2ccccc12,inactive
4,CCCCN(CCCC)C(=O)N(CCCC)CCCC,inactive
5,NC(=O)CC[C@@H]1NC(=O)[C@H](Cc2ccccc2)NC(=O)[C@H](Cc2ccc(O)cc2)NC(=O)CCSSC[C@@H](C(=O)N2CCC[C@H]2C(=O)N[C@@H](CCCN=C(N)N)C(=O)NCC(N)=O)NC(=O)[C@H](CC(N)=O)NC1=O,inactive
6,O=C(Nc1ccc(Oc2ccc(Cl)cc2)c(Cl)c1)c1cc(I)cc(I)c1O,6.01 µM (active)
7,CC(NN)c1ccccc1 (centres undefined),inactive
8,O=Cc1cc(O)ccc1Br,inactive
9,CCCC(C)c1ccccc1O (centres undefined),inactive
10,CCN(C(=O)c1cc(C)cc(OC[C@H](C)Nc2ccncc2)c1)C(C)C,inactive
11,OCCN(CCO)c1nc(N2CCCCC2)c2nc(N(CCO)CCO)nc(N3CCCCC3)c2n1,inactive
12,CN(C/C=C/C#CC(C)(C)C)Cc1cccc2ccccc12,inactive
13,Cc1cc(=O)oc2cc(N(C)C)ccc12,inactive
14,CCN(CC)CCCC(C)Nc1c2ccc(Cl)cc2nc2ccc(OC)cc12 (centres undefined),inactive
15,CC(C)=CCOc1ccc(/C=C/C(=O)c2ccc(OCC=C(C)C)cc2OCC(=O)O)cc1,inactive
16,CCOC(=O)c1nc(C(Cl)(Cl)Cl)n(-c2ccc(Cl)cc2Cl)n1,inactive
17,Cc1cc(O)c2ccccc2c1O,inactive

row,SMILES,Potency
1,CCCCN1C(=O)[C@@H]([C@H](O)C2CCCCC2)NC(=O)C12CCN(Cc1ccc(Oc3ccc(C(=O)O)cc3)cc1)CC2,inactive
2,C[C@@H]1C[C@H]2[C@@H]3CCC4=CC(=O)C=C[C@]4(C)[C@@]3(Cl)[C@@H](O)C[C@]2(C)[C@@]1(OC(=O)c1ccco1)C(=O)CCl,inactive
3,Nc1c(Cl)cc(Cl)cc1Cl,inactive
4,Nc1ccc2cc(S(=O)(=O)O)cc(O)c2c1N=Nc1ccccc1C(F)(F)F,inactive
5,O=C(N/N=C/c1ccccc1O)c1ccncc1,inactive
6,Fc1ccc(C(c2ccc(F)cc2)N2CCN(C/C=C/c3ccccc3)CC2)cc1,inactive
7,O=[N+]([O-])c1cc([N+](=O)[O-])c2ccc(S(=O)(=O)O)cc2c1O,inactive
8,NNc1nc(-c2ccc(N)cc2)cs1,inactive
9,CCC(Cl)C(Cl)C(Cl)CC(Cl)C(Cl)C(C)Cl (centres undefined),inactive
10,Cc1onc(-c2ccccc2Cl)c1C(=O)N[C@@H]1C(=O)N2[C@@H]1SC(C)(C)[C@@H]2C(=O)O,inactive
11,CCOc1ccc2nc3cc(N)ccc3c(N)c2c1,inactive
12,CSc1ccc(C(=O)c2[nH]c(=O)[nH]c2C)cc1,inactive
13,Cc1cc(N)c(S(=O)(=O)O)cc1Cl,inactive
14,OCCCCCCCCCCCCBr,inactive
15,CN(C)c1ccc(SC#N)cc1,inactive
16,O=C(OCC(COC(=O)c1ccccc1)(COC(=O)c1ccccc1)COC(=O)c1ccccc1)c1ccccc1,inactive
